# Reference: PubChem BioAssay AID1016 (Sanford-Burnham Center for Chemical Genomics, 2008)
# Hit rate of the full screen: of about 200,000 compounds, about 330 (0.17%) were called active. The entries come from a sample that favours actives as a whole. Unmarked numbers belong to inactive results.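 The calls were made as follows: active = activation factor of 2 or more at 20 µM, a signal rise over negative controls twice the positive control's; inactive = the rest.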
# System: alkaline phosphatase, intestinal [Bos taurus]
# Test: IAP enzyme activity enhancers – biochemical, bovine IAP, CDP-star luminescence, primary screen (AID 1016)
# Conditions: purified bovine IAP, 30 min, at 20 µM, stronger effect = higher value, fold of DMSO-control signal, blank-subtracted
row,Compound,activation factor
1,Cc1c(Br)ccc(NC(=O)COc2ccccc2C(N)=O)c1C,0.9
2,CCCOc1ccc(Cn2ccnc2)cc1[N+](=O)[O-],0.2
3,C=CCC(CC=C)(C(N)=O)c1ccccc1,1
4,COc1ccc(NC(=O)CN2CCN(S(=O)(=O)c3ccc(F)cc3)CC2)cc1Cl,0.9
5,CCN(CC(=O)NC(=O)NCc1ccccc1)Cc1nc2ccccc2c(=O)[nH]1,1.5
6,COCCn1c(=NC(=O)c2ccccc2[N+](=O)[O-])sc2cc(S(C)(=O)=O)ccc21,1.2
7,Fc1ccc(CNCc2ccc(Br)cc2)cc1,0.9
8,Fc1ccccc1Cc1ccc(Cl)nn1,0.9
9,COc1ccccc1NC1=NC2(CCCC2)N=C(N)N1,0.9
10,CCOc1cc(N2CCOCC2)c(OCC)cc1NC(=O)C1=NN(c2cccc(C)c2)C(=O)CC1,0.9
11,CC(C)OC(=O)CN1CCN(c2ccc(Cl)cc2)CC1,1.1
12,CN(C)c1ccc(NC(=O)CSc2n[nH]c(-c3ccco3)n2)cc1,1
13,CCCC1OC23CCCCC2C(C#N)(C#N)C1(C#N)C(=N)O3 (stereo unspecified),1.1
14,CCOC(=O)Cn1c2c(c(-c3ccccc3OC)cc1=O)CCCC2,2.1 (active)
15,O=C(Nc1ccc2c(c1)C(=O)OC2)Nc1cccc2ccccc12,1.1
16,CC(C)C(C)(C#N)NC(=O)CSc1nncn1-c1ccccc1 (stereo unspecified),1
17,CCCCCCCCc1c(O)nc(-n2[nH]c(C)c(CCO)c2=O)[nH]c1=O,1.2
18,Cc1ccc(S(=O)(=O)/N=C(/Nc2ccc3[nH]c(=O)[nH]c3c2)c2ccccc2)cc1,0.9
19,Cc1ccc(NC(=O)NC(=O)N(C2CCCCC2)S(=O)(=O)c2ccccc2)cc1,1.1
20,CCn1c(C(C)C)n[nH]c1=S,0.9
21,CCN(CC)S(=O)(=O)c1ccc(OC(C)C)c(N)c1,1
22,CN(C)S(=O)(=O)c1cc(NC(=O)CN2C(=O)NC3(CCCc4ccccc43)C2=O)ccc1Cl (stereo unspecified),1

row,Compound,activation factor
1,CC(=O)N/C(=C/c1ccc(OC(F)F)cc1)C(=O)O,1
2,COC(=O)c1cccc([N+](=O)[O-])c1CS(=O)(=O)c1ccc(C)cc1,0.8
3,Cc1ccc(NC(=O)c2csc3c2CCCC3)cc1,0.9
4,CN(C)c1ccc(/C=N/NC(=O)c2ccc(Cn3cc(Br)cn3)o2)cc1,1
5,O=C(CN1CCOCC1)Nc1c(Cl)cc(Cl)cc1Cl,1
6,O=C(NCCC1=CCCCC1)C1CCN(Cc2cnn(-c3ccccc3)c2-n2cccc2)CC1,2.5 (active)
7,COCc1c(N)c(C)nc(Cl)c1C#N,1.1
8,Cc1nn(Cc2ccc(F)cc2)c(C)c1NC(=O)c1cccnc1Cl,1.1
9,CCN(CC(=O)Nc1ccc(Cl)c(S(=O)(=O)N(C)C)c1)Cc1nc2ccccc2c(=O)[nH]1,2.1 (active)
10,CCOCCn1c(C(C)C)nc2ccccc21,0.9
11,Cc1ccc(N=C2NC(=O)c3cccc([N+](=O)[O-])c32)cc1,1
12,O=C(C1CCN(S(=O)(=O)c2ccc(Br)s2)CC1)N1CCN(C2CCCCC2)CC1,1.2
13,CCCn1c(C(O)c2ccc(OCC)cc2)nc2ccccc21 (stereo unspecified),19.1 (active)
14,COCCNC(=O)/C(C#N)=C/c1nc(N(C)C)n(-c2ccc(F)cc2)c1Cl,1
15,CCOC(=O)N1CCN(C(c2cccnc2)c2ccc3cccnc3c2O)CC1 (stereo unspecified),1.3
16,CC(=O)N1CCN(S(=O)(=O)c2ccc(C)c([N+](=O)[O-])c2)C1C(C)C (stereo unspecified),1
17,O=C(OCC(=O)c1c[nH]c2ccccc12)c1cccc(O)c1,1.2
18,COc1ccc(C2N=C(N)N=C(N)N2c2ccccc2)cc1OC (stereo unspecified),3 (active)
19,CCn1cc(/C=C2/SC(=S)NC2=O)c(C)n1,1.1
20,CC(C)Nc1nnc(SCC(=O)/C=C2\N(C)c3ccccc3C2(C)C)s1,1.1
21,C1=C(CCNc2ncnc3c2cnn3-c2ccccc2)CCCC1,0.9
22,Cc1cccc(C)c1NC(=O)C1CCCN1C(=O)OC(C)(C)C (stereo unspecified),0.8

row,Compound,activation factor
1,COc1ccc(/C=N/NC(=O)CNC(=O)c2ccc(S(=O)(=O)N3CCCC3)cc2)c(OC)c1,1.1
2,CC(=O)c1cccc(NC(=O)[C@@H](NC(N)=O)C(C)C)c1,0.9
3,CCC(=O)N1c2ccccc2NC2=C(C(=O)CCC2)C1c1ccco1 (stereo unspecified),1
4,CCCN(CCC)CCCNC(=O)CNC(=O)c1nn(-c2ccc(OC)cc2)c(=O)c2ccccc12,1.1
5,Clc1ccc(-c2nc3ccccn3c2CN2CCSCC2)cc1,1
6,O=C(COC(=O)c1ccco1)NCc1ccc(Cl)cc1,1
7,Cc1cc2ccccn2c1C(=O)c1cccc(S(=O)(=O)N2CCOCC2)c1,1
8,CSc1ccc(C(=O)C2CCCN(C(=O)c3ccc(C)nc3)C2)cc1 (stereo unspecified),1
9,O=C(COC(=O)c1cc([N+](=O)[O-])ccc1NCc1ccccc1)NC1CCCCC1,1
10,CC(=O)c1ccc(NC(=O)C(C)NCc2ccc(Cl)cc2)cc1 (stereo unspecified),0.9
11,CCn1c(SCC(=O)Nc2ccc3c(c2)OCCO3)nc2c(c1=O)SC(C)C2 (stereo unspecified),1
12,O=C(NCc1cccs1)c1ccc(Br)o1,1
13,Cc1csc(SCC(=O)Nc2sccc2C#N)n1,1.2
14,Cc1cc(C)c(NC(=S)N2CCCC2C(=O)O)c(C)c1 (stereo unspecified),0.7
15,Cc1ccccc1CCN(CC(=O)NC1CCCCC1)C(=O)c1csnn1,1
16,Cc1sc2nc(COC(=O)C(NC(=O)c3ccc(Cl)cc3Cl)C(C)C)[nH]c(=O)c2c1C (stereo unspecified),0.7
17,COc1ccc(C2/C(=C(/O)c3ccccc3)C(=O)C(=O)N2c2ncccn2)cc1OC (stereo unspecified),1
18,[O-][n+]1c2c(nn1-c1ccc(Cl)c(Cl)c1)-c1nonc1CC2,1.1
19,O=C(CNC(=O)c1cc(=O)[nH]c2ccccc12)Nc1ccc(F)c(F)c1,0.9
20,N=c1c2c(-c3ccccc3)c(-c3ccccc3)n(Cc3ccccc3)c2ncn1CCCO,1.4
21,CS(=O)(=O)n1nc(-c2ccco2)nc1N,1.2
22,Cc1ccsc1/C=N/n1c(=S)[nH]nc(C)c1=O,0.9
